Assay [1] has as its target Pantothenate synthetase (Mycobacterium tuberculosis (strain ATCC 25618 / H37Rv)) (UniProt P9WIL5). Description: Recombinant Mtb pantothenate synthetase (PanC) inhibitors, coupled enzyme, confirmatory (AID 375; call rule not given here;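 note: 0% = full reaction with vehicle and 100% = no enzyme background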). Conditions: coupled enzyme assay; at 10 µM, stronger effect = higher value.
A short description of assay [2]: SK-BR-3 cell growth inhibitors, pilot screen, 24 h, human (AID 572;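 active = viability at or below 10% of carrier control in both of two separate runs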;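 note: compound exposure lasted between 18 and 24 h rather than exactly 24 h; 100% = carrier-treated control wells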). The note with it: SK-BR-3 viability, CellTiter-Glo luminescence, at 10 µM, stronger effect = lower value.
Assay [3] can be described thus: reversal of MRP1-mediated doxorubicin resistance, pilot screen, H69AR cells, doxorubicin co-treatment (AID 601). Conditions: CellTiter-Glo, 72 h, at 10 µM; for differential viability (reversal): stronger effect = higher value. For orientation: Cellular ATP, detected with luciferase, serves as a proxy for viable cell number.
Assay [4] is described as follows: 384-well plate pilot, post-Golgi transport modulator project, inhibition of yeast transport mutant growth (AID 636; in the data active = inhibition above about 31%). The note with it: absorbance 615 nm, about 18 h, stronger effect = higher value.
The nature of assay [5]: growth suppression of yeast trafficking mutant, preliminary HTS, modulators of trafficking downstream of Golgi apparatus project, 1536-format plate, OD 615 nm (AID 637; in the data active = inhibition above about 30%). The note with it: yeast transport mutant growth, absorbance 615 nm, 18 h; stronger effect = higher value.
Assay [6] can be described thus: HUVEC growth inhibition – cell-based, human, primary screen (AID 575;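 active = viability at or below 30% in both replicate assays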;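 note: 100% = median of untreated cell wells with 0.1% DMSO on each plate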). The note with it: HUVEC proliferation, CellTiter-Glo luminescence, 72 h; at 10 µM; stronger effect = lower value.
Assay [7] in a line: growth inhibitors of H69AR lung tumor, primary screen, human, duplicate replicates (AID 580;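 active = viability at or under a set limit in both replicates, limit being median viability minus 3 SD, cut at about 48% in these data, passing the limit was not always enough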;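 note: 100% = mean luminescence of untreated wells and 0% = no signal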). The note with it: H69AR lung tumor cells viability, ATP luminescence, 72 h; at 10 µM; stronger effect = lower value.
A short description of assay [8]: OD615 S. cerevisiae growth inhibition, permissive medium, pilot counter-assay, permissive growth control for S. cerevisiae lifespan shortening project (AID 705;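 active = growth inhibition above 25% in both replicates, a cutoff set 3 SD above the mean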). The note with it: OD615, 24 h, at 10 µM, stronger effect = higher value.
Assay [9] in a line: Restrictive medium S. cerevisiae growth inhibition, OD615, pilot screen of yeast lifespan reduction project, restrictive growth control (AID 706;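 active = growth inhibition above a set limit, 3 SD over mean compound inhibition, in both replicates, cut at about 43% in these data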;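 note: modified DeaD lifespan yeast strain shifted to restrictive glucose medium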). Conditions: OD615, 48 h, at 10 µM, stronger effect = higher value.
The nature of assay [10]: viability gain of MRP-1-high H69AR cells under doxorubicin, pilot screen, MRP-1 activator project, CellTiter-Glo, duplicate (AID 807;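 active = viability increase at or above a cutoff of the median across tested compounds plus 3 SD, cut at about 8.5% in these data, passing the limit was not always enough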;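 note: compound pretreatment 18-22 h then 72 h combined with doxorubicin; 0% = doxorubicin alone and 100% = vehicle without doxorubicin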). Conditions: H69AR viability with doxorubicin, CellTiter-Glo luminescence; at 10 µM; stronger effect = higher value.
A short description of assay [11]: growth suppression of beta-catenin knockout HCT116, pilot screen, human colon tumor cells (AID 823;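 active = cell viability at or below a set limit in both duplicate runs, the limit being the all-compound median minus 4 SD, cut at about 23% in these data, passing the limit was not always enough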;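 note: 0% = wells killed by 20 µM Hyamine and 100% = untreated DMSO cell wells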). Conditions: CellTiter-Glo, 60 h, at 10 µM, stronger effect = lower value.
A short description of assay [12]: inhibitors of the yeast RAM network, pilot screen, dse1pr::URA3 reporter, 5-FOA selection (AID 869;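 active = inhibition over a set limit, the all-compound mean plus 3 SD, in both replicate runs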;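 note: 0% = DMSO wells with no growth and 100% = 10 µM 1-NA-PP1 with full growth; RAM network block rescues cells from 5-FOA so hits raise OD615 growth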). The note with it: S. cerevisiae dse1pr::URA3 5-FOA growth, OD615, 2 d, at 10 µM, stronger effect = higher value.
Assay [13] can be described thus: growth suppression of PTEN-deleted HCT116, pilot screen, cell-based, HCT116 clonal line, CellTiter-Glo (AID 824;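 active = viability at or below 27.92% in each of two runs, the all-compound median minus 4 SD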;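 note: 0% = 20 µM Hyamine control and 100% = vehicle cell control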). Conditions: 60 h, at 10 µM, stronger effect = lower value.
The mark [14] stands for this setting: H69AR cells + 2 uM doxorubicin, measured here: viability with 2 uM doxorubicin, stronger effect = lower value.
The mark [15] stands for this setting: H69AR cells, compound alone cytotoxicity.

Records with an inconclusive call do not appear. Active and inactive are the calls of the source.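 Rule for the calls, unless noted: active = viability loss from added drug above about 55%, and viability with drug at most 40%, in both replicates (limit read from the data, passing the limit was not always enough); inconclusive = both conditions met in only one replicate; inactive = neither replicate meets both conditions.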

Pantothenate synthetase (Mycobacterium tuberculosis (strain ATCC 25618 / H37Rv)), sequence (P9WIL5 whole entry, looked up): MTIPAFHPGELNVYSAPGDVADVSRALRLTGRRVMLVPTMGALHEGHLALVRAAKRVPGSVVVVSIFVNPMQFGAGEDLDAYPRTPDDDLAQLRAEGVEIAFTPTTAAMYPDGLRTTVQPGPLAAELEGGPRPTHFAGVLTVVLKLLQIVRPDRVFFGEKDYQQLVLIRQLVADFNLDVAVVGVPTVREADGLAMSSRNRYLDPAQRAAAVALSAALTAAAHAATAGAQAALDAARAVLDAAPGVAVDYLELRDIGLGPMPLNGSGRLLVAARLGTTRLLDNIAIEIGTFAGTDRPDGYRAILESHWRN

Regarding `Cc1cccc(C2=NCC(=O)N(CC(=O)NCc3ccco3)c3sc4c(c32)CCCC4)c1`, the inhibition (in general, the change of the read-out against control, counted positive when it falls) was 8% (inactive) in assay [1], -6.49% (inactive) in assay [4] and 4.6% (inactive) in [5]. Also, the viability (usually a read-out of living cells in per cent, often relative to untreated cells) in [2] was 102% (inactive); in assay [3] (setting [14]) it was 84.4%; in [3] (setting [15]) it was 55.9%. Moreover, the differential viability (reversal) in assay [3] (H69AR cells + 2 uM doxorubicin) is -28.5% (inactive).

As to `CCOC(=O)c1cc2c(cn1)[nH]c1ccccc12`, the inhibition in assay [1] was 6% (inactive); in [4], -0.91% (inactive); in assay [5], -3.17% (inactive). Further, the viability was 122% (inactive) in assay [2]; 89.3% (inactive) in assay [6]; 88% (inactive) in [7]; 84.8% in assay [3] (setting [14]); 88% in assay [3] (setting [15]). Moreover, the differential viability (reversal) in [3] (H69AR cells + 2 uM doxorubicin) is 3.16% (inactive).

`Cc1c2ccncc2c(C)c2c1[nH]c1ccccc12`: the inhibition in [1] is 0% (inactive); in assay [4], 1.56% (inactive); in [5], 3.33% (inactive). In addition, the values for the viability in assay [6], in [3] (setting [14]) and in [3] (setting [15]) were 1.5% (active), 0.98% and 1.16%, respectively. For the same compound, in assay [3] (H69AR cells + 2 uM doxorubicin), the differential viability (reversal) is 0.18% (inactive).

Consider `CN1C[C@H](CNC(=O)OCc2ccccc2)C[C@@H]2c3cccc4c3c(cn4C)C[C@H]21`, for which the inhibition in assay [1] is 4% (inactive). Further, the viability in assay [6] was 2.42% (active); in [7], 66.3% (inactive); in [3] (setting [14]), 65.2%; in assay [3] (setting [15]), 66.3%. For the same compound, the differential viability (reversal) in assay [3] (H69AR cells + 2 uM doxorubicin) is 1.09% (inactive).

`Cc1cccc(-n2c(O)c(C=NCCCN3CCOCC3)c(=O)[nH]c2=O)c1C`: the values for the inhibition in assay [1], in [4] and in assay [5] were 2% (inactive), 0.8% (inactive) and -2.7% (inactive), respectively. Further, the viability in assay [6] is 100% (inactive); in [7], 105% (inactive); in assay [3] (setting [14]) it was 90.7%; in assay [3] (setting [15]), 105%. Also, the differential viability (reversal) in assay [3] (H69AR cells + 2 uM doxorubicin) was 14.8% (inactive).

In the case of `CN(C)CCN=Cc1c(O)n(-c2cccc3ccccc23)c(=O)[nH]c1=O`, the inhibition in [1] is 6% (inactive); in [4], -5.87% (inactive); in assay [5], 1.9% (inactive). For the same compound, the viability in assay [6] is 103% (inactive); in [7] it was 105% (inactive); in assay [3] (setting [14]), 92.8%; in [3] (setting [15]), 105%. In addition, in assay [3] (H69AR cells + 2 uM doxorubicin), the differential viability (reversal) is 11.9% (inactive).

For the compound `CCOc1cccc(N2C(=O)CC(=O)NC2=O)c1`, the inhibition in [1] was 0% (inactive); in assay [4], -2.6% (inactive); in assay [5], -8.55% (inactive). The viability in assay [2] is 124% (inactive); in assay [6] it was 107% (inactive); in assay [7], 94.5% (inactive); in assay [3] (setting [14]), 96.8%; in [3] (setting [15]), 94.5%. Besides, the differential viability (reversal) in assay [3] (H69AR cells + 2 uM doxorubicin) is -2.27% (inactive).

On to `CCCC(C)(COC(N)=O)COC(=O)NC(C)C` (configuration not stated), for which the inhibition in [1] is 0% (inactive); in assay [4], -1.69% (inactive); in assay [5], 4.17% (inactive). The viability was 88% (inactive) in assay [2]; 86.4% (inactive) in assay [6]; 100% (inactive) in assay [7]; 103% in assay [3] (setting [14]); 100% in assay [3] (setting [15]). Further, the differential viability (reversal) in assay [3] (H69AR cells + 2 uM doxorubicin) is -3.16% (inactive).

On to `O=c1[nH]c2ccccc2n1C1CCN(CCCC(c2ccc(F)cc2)c2ccc(F)cc2)CC1`, for which, in assay [1], the inhibition is 5% (inactive). Moreover, the viability is 2.55% (active) in assay [6], 1.62% in assay [3] (setting [14]) and 1.16% in assay [3] (setting [15]). Besides, the differential viability (reversal) in [3] (H69AR cells + 2 uM doxorubicin) is -0.46% (inactive).

Consider `C[C@]12CCC(=O)C=C1CC[C@@H]1[C@@H]2CC[C@]2(C)C(=O)CC[C@@H]12`, for which the inhibition in assay [1] is 0% (inactive); in [4] it was -3.38% (inactive); in assay [5], -0.83% (inactive). Moreover, the viability was 79% (inactive) in [2]; 76.8% (inactive) in assay [6]; 85.3% (inactive) in [7]; 86.8% in [3] (setting [14]); 85.3% in assay [3] (setting [15]). The differential viability (reversal) in assay [3] (H69AR cells + 2 uM doxorubicin) was -1.5% (inactive).

For `CN1CCN(C(=O)COc2ccc(-c3nc4ccccc4s3)cc2)CC1`, the growth inhibition was -5.45% (inactive) in [8] and 10.8% (inactive) in assay [9]. Besides, the viability increase in assay [10] was -4.38% (inactive). Besides, the viability in assay [11] was 66.1% (inactive). Moreover, the inhibition in assay [12] is 2.09% (inactive).

Regarding `C[C@H]1CCC/C=C/C2C[C@H](O)CC2[C@H](O)/C=C/C(=O)O1` (some centres not stated), the inhibition in [1] is 0% (inactive); in assay [4], -2.08% (inactive); in assay [5], 0% (inactive). Also, the viability in assay [2] is 120% (inactive); in [6] it was 7.17% (active); in assay [3] (setting [14]) it was 1.34%; in assay [3] (setting [15]), 1.93%. Further, the differential viability (reversal) in [3] (H69AR cells + 2 uM doxorubicin) was 0.59% (inactive).

`O=C1c2ccccc2C(=O)N1Cc1nc2ccccc2c(=O)n1-c1ccc(Br)cn1`: the growth inhibition was -8.78% (inactive) in assay [8] and -3.02% (inactive) in [9]. Moreover, in assay [10], the viability increase was 0.3% (inactive). Besides, the viability in [11] is 98.4% (inactive); in [13] it was 99.3% (inactive). In addition, in assay [12], the inhibition is 1.44% (inactive).

`Cc1ccc2c(c1)[C@@H]1CN(C)CC[C@@H]1N2C(=O)Nc1cccc(C(F)(F)F)c1`: the inhibition in assay [1] was 9% (inactive); in assay [4], 1.45% (inactive); in assay [5], 1.15% (inactive). The values for the viability in [7], in assay [3] (setting [14]) and in assay [3] (setting [15]) were 69.9% (inactive), 78.1% and 69.9%, respectively. Also, the differential viability (reversal) in assay [3] (H69AR cells + 2 uM doxorubicin) is -8.21% (inactive).

In the case of `Clc1ccc(COC(Cn2ccnc2)c2ccc(Cl)cc2Cl)cc1` (configuration not stated), the inhibition in [1] was 2% (inactive). The viability is 123% (inactive) in assay [2], 73.4% (inactive) in assay [6], 48% in assay [3] (setting [14]) and 38.5% in [3] (setting [15]). The differential viability (reversal) in assay [3] (H69AR cells + 2 uM doxorubicin) was -9.47% (inactive).

With `N=C(N)c1c(O)n(C2CCCCC2)c(=O)n(C2CCCCC2)c1=O`, the inhibition was 0% (inactive) in [1], -9.32% (inactive) in assay [4] and 7.14% (inactive) in assay [5]. Further, the viability in assay [6] is 2.35% (active); in assay [7], 2.02% (active); in assay [3] (setting [14]), 1.86%; in [3] (setting [15]), 2.02%. Moreover, the differential viability (reversal) in [3] (H69AR cells + 2 uM doxorubicin) is 0.155% (inactive).

Values taken from PubChem BioAssay.
